Experimental data published in PubChem BioAssay AID1159580 (chemical genetic matrix, 2015).
Among all 5,500 compounds or so, about 2,000 (36%) were called active. Not shown: some 18% with an inconclusive outcome. No stated cut-off is given here; in the data, active means normalized growth mostly below about 0.91 (no sharp cut-off); inconclusive means no clear call, values can overlap the other calls; inactive means mostly above about 0.92. The list shows a part of the results.

Assay: chemical genetic growth profiling, strain panel (AID 1159580);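 further: tested at 20 µM; growth read once vehicle control cultures reached saturation at 30 °C; 1 = growth at the plate median or of vehicle wells; lower values mean less growth of the strain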
Settings: growth OD

Measured: normalized growth

Cc1cc(=O)[nH]c(=S)[nH]1
inactive: S. cerevisiae deletion strains, locus YJR075W, strain HOC1, active compounds read low 1.02 | S. cerevisiae deletion strains, locus YKL009W, strain mrt4, active compounds read low 0.999 | S. cerevisiae deletion strains, locus YKL068W, active compounds read low 1 | S. cerevisiae deletion strains, locus YKL085W, strain MDH1 (second series), active compounds read low 0.977 | S. cerevisiae deletion strains, locus YKL085W, strain MDH1, active compounds read low 0.977 | S. cerevisiae deletion strains, locus YKL160W, strain elf1, active compounds read low 0.974 | S. cerevisiae deletion strains, locus YKL190W, strain CNB1, active compounds read low 1 | S. cerevisiae deletion strains, locus YKR001C, strain vps1, active compounds read low 1.01 | S. cerevisiae deletion strains, locus YKR026C, strain gcn3, active compounds read low 0.992 | S. cerevisiae deletion strains, locus YKR091W, strain srl3, active compounds read low 0.967 | S. cerevisiae deletion strains, locus YLL001W, strain dnm1, active compounds read low 1.01 | S. cerevisiae deletion strains, locus YLL026W, active compounds read low 0.979 | S. cerevisiae deletion strains, locus YLL041C, strain sdh2, active compounds read low 0.978 | S. cerevisiae deletion strains, locus YLR027C, strain aat2, active compounds read low 0.973 | S. cerevisiae deletion strains, locus YLR039C, strain RIC1, active compounds read low 1.03 | S. cerevisiae deletion strains, locus YLR058C, strain SHM2, active compounds read low 1.01 | S. cerevisiae deletion strains, locus YLR102C, strain apc9, active compounds read low 1 | S. cerevisiae deletion strains, locus YLR113W, strain HOG1, active compounds read low 1.03 | S. cerevisiae deletion strains, locus YLR221C, strain rsa3, active compounds read low 0.973 | S. cerevisiae deletion strains, locus YLR258W, strain gsy2, active compounds read low 0.98 | S. cerevisiae deletion strains, locus YLR262C, strain YPT6 (second series), active compounds read low 0.981 | S. cerevisiae deletion strains, locus YLR262C, strain YPT6, active compounds read low 1.07 | S. cerevisiae deletion strains, locus YLR268W, strain sec22, active compounds read low 1.08 | S. cerevisiae deletion strains, locus YLR320W, strain mms22, active compounds read low 0.956 | S. cerevisiae deletion strains, locus YLR330W, strain CHS5, active compounds read low 1.01 | S. cerevisiae deletion strains, locus YLR342W, strain FKS1 (second series), active compounds read low 1 | S. cerevisiae deletion strains, locus YLR342W, strain FKS1, active compounds read low 0.985 | S. cerevisiae deletion strains, locus YLR357W, strain rsc2, active compounds read low 0.944 | S. cerevisiae deletion strains, locus YLR370C, strain arc18, active compounds read low 0.973 | S. cerevisiae deletion strains, locus YLR371W, strain rom2, active compounds read low 1.02 | S. cerevisiae deletion strains, locus YLR384C, strain iki3, active compounds read low 0.989 | S. cerevisiae deletion strains, locus YLR418C, strain cdc73, active compounds read low 1.02 | S. cerevisiae deletion strains, locus YML016C, strain PPZ1, active compounds read low 1.01 | S. cerevisiae deletion strains, locus YML032C, strain rad52, active compounds read low 1.04 | S. cerevisiae deletion strains, locus YML120C, strain ndi1, active compounds read low 0.972 | S. cerevisiae deletion strains, locus YML124C, strain tub3, active compounds read low 1 | S. cerevisiae deletion strains, locus YMR058W, strain fet3, active compounds read low 0.976 | S. cerevisiae deletion strains, locus YMR078C, strain ctf18, active compounds read low 1.01 | S. cerevisiae deletion strains, locus YMR125W, strain sto1, active compounds read low 0.933 | S. cerevisiae deletion strains, locus YMR129W, active compounds read low 0.969 | S. cerevisiae deletion strains, locus YMR205C, strain PFK2, active compounds read low 0.976 | S. cerevisiae deletion strains, locus YMR223W, strain ubp8, active compounds read low 0.989 | S. cerevisiae deletion strains, locus YMR231W, strain pep5, active compounds read low 1 | S. cerevisiae deletion strains, locus YMR263W, strain SAP30, active compounds read low 1.03 | S. cerevisiae deletion strains, locus YMR307W, strain GAS1, active compounds read low 1.05 | S. cerevisiae deletion strains, locus YNL067W, strain RPL9B, active compounds read low 1.02 | S. cerevisiae deletion strains, locus YNL071W, strain lat1, active compounds read low 0.963 | S. cerevisiae deletion strains, locus YNL128W, strain TEP1, active compounds read low 1 | S. cerevisiae deletion strains, locus YNL153C, strain GIM3, active compounds read low 1.03 | S. cerevisiae deletion strains, locus YNL183C, strain NPR1, active compounds read low 0.977 | S. cerevisiae deletion strains, locus YNL209W, strain ssb2, active compounds read low 0.973 | S. cerevisiae deletion strains, locus YNL233W, strain BNI4, active compounds read low 1.02 | S. cerevisiae deletion strains, locus YNL250W, strain rad50, active compounds read low 1.01 | S. cerevisiae deletion strains, locus YNL271C, strain bni1, active compounds read low 1.01 | S. cerevisiae deletion strains, locus YNL298W, strain CLA4, active compounds read low 1.01 | S. cerevisiae deletion strains, locus YNL307C, strain MCK1, active compounds read low 1.01 | S. cerevisiae deletion strains, locus YNL322C, strain KRE1 (second series), active compounds read low 0.969 | S. cerevisiae deletion strains, locus YNL322C, strain KRE1, active compounds read low 1 | S. cerevisiae deletion strains, locus YNR049C, strain mso1, active compounds read low 0.978 | S. cerevisiae deletion strains, locus YNR052C, strain pop2, active compounds read low 1.01 | S. cerevisiae deletion strains, locus YOL006C, strain TOP1, active compounds read low 1.08 | S. cerevisiae deletion strains, locus YOL012C, strain htz1 1.27 | S. cerevisiae deletion strains, locus YOL147C, strain pex11, active compounds read low 1 | S. cerevisiae deletion strains, locus YOR001W, strain rrp6, active compounds read low 0.975 | S. cerevisiae deletion strains, locus YOR061W, strain CKA2, active compounds read low 1.01 | S. cerevisiae deletion strains, locus YOR069W, strain VPS5, active compounds read low 1.01 | S. cerevisiae deletion strains, locus YOR070C, strain gyp1, active compounds read low 0.987 | S. cerevisiae deletion strains, locus YOR080W, strain dia2, active compounds read low 0.965 | S. cerevisiae deletion strains, locus YOR083W, strain WHI5, active compounds read low 0.964 | S. cerevisiae deletion strains, locus YOR106W, strain vam3, active compounds read low 0.999 | S. cerevisiae deletion strains, locus YOR136W, strain idh2, active compounds read low 1 | S. cerevisiae deletion strains, locus YOR144C, strain elg1, active compounds read low 1 | S. cerevisiae deletion strains, locus YOR184W, strain ser1, active compounds read low 1.01 | S. cerevisiae deletion strains, locus YOR231W, strain MKK1, active compounds read low 1.03 | S. cerevisiae deletion strains, locus YOR265W, strain rbl2, active compounds read low 0.98 | S. cerevisiae deletion strains, locus YOR270C, strain vph1, active compounds read low 0.976 | S. cerevisiae deletion strains, locus YOR290C, strain snf2, active compounds read low 0.94 | S. cerevisiae deletion strains, locus YOR316C, strain cot1, active compounds read low 1.01 | S. cerevisiae deletion strains, locus YPL051W, strain arl3, active compounds read low 0.982 | S. cerevisiae deletion strains, locus YPL055C, strain LGE1, active compounds read low 1 | S. cerevisiae deletion strains, locus YPL078C, strain atp4, active compounds read low 0.973 | S. cerevisiae deletion strains, locus YPL106C, strain sse1, active compounds read low 0.919 | S. cerevisiae deletion strains, locus YPL240C, strain hsp82, active compounds read low 0.958 | S. cerevisiae deletion strains, locus YPL241C, strain CIN2, active compounds read low 1.01 | S. cerevisiae deletion strains, locus YPL256C, strain CLN2, active compounds read low 1.12 | S. cerevisiae deletion strains, locus YPR119W, strain clb2, active compounds read low 1 | S. cerevisiae deletion strains, locus YPR141C, strain kar3, active compounds read low 1 | S. cerevisiae deletion strains, locus YPR163C, strain tif3, active compounds read low 1.01 | S. cerevisiae deletion strains, locus YPR167C, strain met16, active compounds read low 1.01 | S. cerevisiae deletion strains, strain wtn01, active compounds read low 1.03 | S. cerevisiae strains, strain wild type, active compounds read low 1.01
active: S. cerevisiae deletion strains, locus YNL248C, strain rpa49, active compounds read low 0.872
